A selection: hits, their analogues and other compounds. The true share with any hit is near 7.3%.
FLuc modulator – counter-screen for miR-21 project: firefly luciferase inhibitors or activators. P08659. purified FLuc, Km substrates, luminescence inhibition. Potency, µM (titrated, usually from 57.5 µM), without a hit: at the highest dose activity change, negative = inhibition, hits mostly inhibitors. 360,000 compounds, 6.9% hits. AID 588342;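 also: plate controls were vehicle for no effect and reference inhibitor for full effect; nearly all actives have a fitted effect of over 55% in size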
Target sequence (P08659 whole entry, looked up): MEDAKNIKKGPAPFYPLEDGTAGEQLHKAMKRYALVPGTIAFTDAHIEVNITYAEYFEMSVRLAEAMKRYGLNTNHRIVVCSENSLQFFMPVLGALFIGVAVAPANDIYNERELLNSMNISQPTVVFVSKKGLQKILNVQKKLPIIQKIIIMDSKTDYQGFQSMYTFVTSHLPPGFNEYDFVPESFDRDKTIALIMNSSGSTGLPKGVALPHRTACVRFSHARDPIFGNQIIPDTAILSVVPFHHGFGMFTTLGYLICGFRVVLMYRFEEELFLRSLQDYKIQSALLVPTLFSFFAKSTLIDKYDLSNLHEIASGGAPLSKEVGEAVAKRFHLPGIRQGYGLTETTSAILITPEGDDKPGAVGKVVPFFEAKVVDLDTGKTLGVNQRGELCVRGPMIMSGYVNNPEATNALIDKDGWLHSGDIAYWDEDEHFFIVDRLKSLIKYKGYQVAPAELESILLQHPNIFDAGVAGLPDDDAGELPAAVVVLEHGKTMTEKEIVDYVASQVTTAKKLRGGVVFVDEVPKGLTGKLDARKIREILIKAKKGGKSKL
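Purified P. pyralis luciferase (10nM final) with 10uM D-luciferin and 10uM ATP (Km levels) in 50mM Tris acetate pH 7.5, 10mM Mg acetate, 0.01% Tween-20, 0.05% BSA; qHTS 6-point titration, ~60 µM downward; luminescence read.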
SMN2 splice enh – increases expression of the SMN2 splice variant. HEK293 SMN2-luciferase splicing reporter, luminescence, 30-36 h. Potency, µM (doses to about 46.1 µM), inactives show at the highest dose activity change, positive = activation, hits mostly activators. 210,000 compounds, 2.8% hits; also: % of control where 0% means no effect; nearly all actives have a fitted effect of over 55% in size
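HEK293 cells carry an SMN2 […]–luciferase reporter in which exon 7 inclusion puts luciferase in frame. Cells were plated 10-12 h before compound addition, then incubated 30-36 h at 37C. ONE-Glo luminescence was read; sodium butyrate at 4.5 mM final served as control.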
ELG1 genotox – inducers of genotoxicity in HEK293T ELG1-luciferase cells | HEK293T ELG1-luciferase reporter, luminescence, 16 h | Potency, µM (top dose mostly 46 µM), for inactives: at the highest dose activity change, positive = activation, usual class: activators | 330,000 compounds, 1.3% hits | AID 504466; also: % of control where 0% means no effect; nearly all actives have a fitted effect of over 60% in size
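Genotoxicity was scored as increased ELG1-luciferase reporter signal, measured by ONE-Glo luminescence (30 min, room temperature). Compound or vehicle exposure of the HEK293T reporter cells lasted 16 hr at 37°C.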
KinaseGlo FLuc – counter-screen: inhibitors of Kinase-Glo firefly luciferase; Q27757; Kinase-Glo luciferase, ATP luminescence, 8 min; Potency, µM (titrated, usually from 38.3 µM), inactives show at the top dose activity change, negative = inhibition, hits mostly inhibitors; 200,000 compounds, 0.28% hits; AID 1379; also: % is scaled to controls: 0 for no effect and ±100 for the full control effect; nearly all actives have a fitted effect of over 60% in size
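Recombinant Kinase-Glo luciferase, 10 uM ATP (linear range), luciferin; imidazole pH 7.2 / KCl / MgCl2 / Tween / BSA buffer; 8 min RT; luminescence.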
NPC1 prom act – activates the NPC1 promoter. Potency, µM (top dose mostly 9.22 µM), for the others: at the top dose activation, actives largely listed as activators. Huh7 NPC1 promoter luciferase reporter, 24 h. 320,000 compounds, 2.4% hits. AID 485313; also: % of control where 0% means no effect; nearly all actives have a fitted effect of over 60% in size
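In 1536-well qHTS, Huh7 cells harboring an NPC1 promoter–luciferase construct received compound for 24 h; activation was quantified by luminescence following luciferase reagent addition.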
Rab9 prom act – activates the Rab9 promoter | Huh7 Rab9 promoter-luciferase reporter, luminescence, 24 h | Potency, µM (series often up to 9.22 µM), for the others: at the highest dose activation, negative = inhibition, usual class: activators | 320,000 compounds, 2.8% hits | AID 485297; also: % of control where 0% means no effect; nearly all actives have a fitted effect of over 60% in size
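Steps: seed 1500 Huh7 Rab9-luc cells per well, rest 2 h at 37 °C; add compound in DMSO; incubate 24 h; add luciferase reagent, 10 min ambient; read luminescence.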
* = called active by the depositor; ? = inconclusive; nt = no result shown; [ ] = dose if it differs, or a comment. Calls follow the shape of the dose curve; as a rule, active = well fitted curve in the direction sought with a large enough effect; inconclusive = small, poorly fitted or top-dose-only effect, or another doubt; inactive = no such curve, though single readings can be large; an effect the other way counts as inactive or inconclusive. Potency is read from the fitted curve at half-maximal effect.

SMILES	FLuc modulator	SMN2 splice enh	ELG1 genotox	KinaseGlo FLuc	NPC1 prom act	Rab9 prom act
Cc1cc(C)c2oc(-c3ccc(Cl)c(NC(=O)c4ccc(C#N)cc4F)c3)nc2c1	17µM*	?	9%	-4%	-4%	-16%
CCOc1ccc(-n2c(-c3ccc(OC)cc3)c[n+]3c2CCCCC3)cc1	3%	-64%	-4%	0%	-36%	-38%
Cc1ccc(C(=O)Nc2c3c(nn2-c2ccccc2)CS(=O)(=O)C3)cc1C	1%	nt	-6%	nt	6%	10%
Nc1ccc2nn(-c3ccccc3)nc2c1	3.8µM*	nt	?	-6%	1.6µM*	1.6µM*
c1ccc2c(-c3nc(-c4ccncc4)no3)cccc2c1	11µM*	?	?	3%	?	?
Cc1ccccc1Nc1nc(CSc2nnc(-c3ccoc3C)n2C)cs1	17µM*	14%	7%	-7%	19%	3%
CCOC(=O)c1ccc(-n2[nH]c(-c3ccccc3)cc2=O)cc1	?	-73%	-10%	-2%	0%	-8%
Cc1ccc(-c2nnc(SCc3ccccc3)o2)cc1	4.8µM*	nt	nt	nt	nt	nt
CCCn1c(SCC(O)c2cccc(OC)c2)nc2ccccc21 (stereo not drawn)	-16%	-2%	nt	nt	nt	nt
CC(C)Oc1ccc(CSc2ncn[nH]2)cc1	15µM*	nt	9%	-9%	26%	?
CC(C)Cn1c(SCC(=O)c2c(N)n(C)c(=O)n(C)c2=O)nc2ccccc21	-1%	-17%	0%	1%	6%	0%
Cc1ccc(-n2[nH]c(C)c(C=NC34CN5CN(CN(C5)C3)C4)c2=O)cc1C	-6%	12%	nt	-10%	nt	nt
CCOC(=O)c1c(C)nc(C)c(C(=O)OCC)c1-c1ccc(O)c(OC)c1	-19%	nt	-6%	nt	-4%	-7%
Nn1c(Nc2ccccc2)nc2sc3c(c2c1=O)CCCC3	15µM*	?	10%	-3%	2%	0%
Cc1ccc2c(c1)/C(=C/c1ccc(F)cc1)C(=O)N2	-12%	nt	-7%	nt	-2%	-14%
O=C(Nc1ccc(C(=O)N2CCCCC2)cc1)Nc1cccc(Cl)c1	11µM*	nt	13%	nt	4µM*	3.2µM*
CCOc1ccc(-c2nonc2NC(=O)c2ccccc2C)cc1	-2%	?	nt	nt	nt	nt
COC(=O)[C@@]1(Cc2ccc(F)cc2)[C@H]2c3cc(C(=O)N(C)C)n(Cc4ccc(Cl)c(C(F)(F)F)c4)c3C[C@H]2CN1C(=O)c1ccccc1	nt	-34%	nt	0%	nt	nt
COc1ccc(C(=O)N2CCN(C(=O)COc3ccc(Br)cc3)CC2)cc1OC	17µM*	5%	nt	nt	nt	nt
O=C(Nc1ccccc1C(=O)Nc1nnc(C(F)(F)F)s1)c1ccccc1	?	nt	-14%	nt	-31%	-39%
Brc1ccc2ncnc(NCc3ccco3)c2c1	-13%	-59%	-12%	-4%	1%	-4%
CCCc1cc(=O)n2c([nH]c3ccccc32)c1C#N	6.7µM*	-3%	1%	12%	20%	?
N#C/C(=C(/O)c1ccco1)c1nc2ccccc2s1	8.5µM*	25%	14%	-9%	2.2µM*	3.2µM*
CC(C)c1cnc2c(c1SCC(=O)Nc1ccc(C(N)=O)cc1)c(=O)n(C)c(=O)n2C	-13%	nt	nt	nt	nt	nt
Cc1nc(NC(=O)c2ccccc2)sc1-c1csc(Nc2ccc(Cl)cc2Cl)n1	9.5µM*	4%	-1%	-7%	0%	-1%
SMILES	FLuc modulator	SMN2 splice enh	ELG1 genotox	KinaseGlo FLuc	NPC1 prom act	Rab9 prom act
Cc1ccc(/C=C2\SC(=S)N(CCCC(=O)Nc3ccccn3)C2=O)cc1	13µM*	-62%	-6%	4%	-27%	-19%
Nc1ccc2oc(-c3ccccc3Br)nc2c1	3.4µM*	13µM*	nt	nt	nt	nt
CC1(C)CC(=O)c2cc(-c3nc(-c4ccc(Cl)cc4)cs3)c(=O)n(-c3ccc(F)cc3)c2C1	-6%	1%	nt	nt	nt	nt
Cn1c(C(=O)N/N=C/c2ccccc2)cc2ccccc21	2.7µM*	nt	?	nt	?	2.8µM*
CCC(=O)Oc1ccc(C(=O)Nc2cccc(NC(=O)c3ccco3)c2)cc1	?	nt	-9%	nt	0%	-2%
COc1ccc(NC(=O)Nc2ccccc2F)cc1Cl	?	10µM*	5.2µM*	-8%	1.8µM*	1.4µM*
CCc1ccc(/C=N/NC(=O)c2c[nH]c3ccccc23)s1	6µM*	6.3µM*	?	-1%	2µM*	1.3µM*
CC1CCCN(C2=NC(=O)/C(=C/c3cn(-c4ccccc4)nc3-c3cccc(S(=O)(=O)N(C)C)c3)S2)C1 (stereo not drawn)	?	0%	1%	0%	4%	12%
Cc1ccc(S(=O)(=O)N2CCN(C(=O)COC(=O)CC(C)c3ccccc3)CC2)c(C)c1 (stereo not drawn)	1%	nt	0%	nt	-4%	-7%
O=C(O)C1Oc2cc3ccccc3cc2O1	-7%	nt	-3%	nt	2%	0%
Cc1ccc(Nc2nnc(SCC(=O)Nc3ccccc3[N+](=O)[O-])s2)cc1	?	3%	2%	-1%	7%	5%
COc1ccc(C(=O)Nc2cnc3ccccn3c2=O)cc1	17µM*	18µM*	?	-3%	2.8µM*	3.5µM*
NC(=O)C1CCN(c2ncnc3c2cnn3-c2ccccc2)CC1	-17%	nt	nt	nt	nt	nt
COc1cc(NC(=O)COc2c(C)cc(C)cc2[N+](=O)[O-])c(OC)cc1Cl	6%	1%	-1%	-1%	-1%	-2%
Cn1c(N2CCOCC2)c(/C=N/OC(=O)c2ccc(F)cc2)c2ccccc21	9.5µM*	-70%	-5%	-2%	-18%	-33%
CC(=O)Nc1ccc(-c2cc(C(=O)O)c3cc4ccccc4cc3n2)cc1	nt	0%[9.22 µM]	nt	-8%[7.66 µM]	nt	nt
CC(=O)NCCCNc1ccc([N+](=O)[O-])cc1	19µM*	?	2%	5%	15%	16%
CCOc1ccc(/C=C/C(=O)c2ccc(-c3ccccc3)cc2)cc1	-8%	-20%	-5%	0%	2%	-5%
CCOc1ccc(CNC(=O)CN2C(=O)C(c3ccccc3)Oc3cccnc32)cc1 (stereo not drawn)	0%	nt	-6%	nt	-5%	-10%
C[C@@H]1CN([C@@H](C)CO)C(=O)Cc2cc(NC(=O)Nc3cccc4ccccc34)ccc2O[C@@H]1CN(C)S(C)(=O)=O	nt	nt	1%	nt	nt	nt
O=C(N/N=C/c1ccc(OC(=O)c2ccco2)cc1)c1ccncc1	1%	nt	5%	nt	1%	8%
CCOc1ccc(N=C2NN=C(c3cc(C)n(CC4CCCO4)c3C)CS2)cc1 (stereo not drawn)	13µM*	27%	7%	-2%	27%	?
